# Experimental data as given in PubChem BioAssay AID1851 (National Center for Advancing Translational Sciences (NCATS), 2009).
# Values joined by “and” are separate entries in the source; they are usually repeats but may differ in a detail not shown here. Identical values can stand only once. Hit rate of the full screen: of about 16,000 compounds, about 5,700 (36%) were called active. Roughly 24% stayed inconclusive and do not appear here. This is one part of the list. A number with no mark means an inactive call. Calls come from the whole dose curve; as a rule, active = well fitted curve in the direction sought with a large enough effect; inconclusive = small, poorly fitted or top-dose-only effect, or effect the other way; inactive = no such curve, though single readings can be large or run the other way.
# Target: Cytochrome P450 1A2 (Homo sapiens) (UniProt P05177)
# Test: Cytochrome panel assay with activity outcomes
# Details: recombinant CYP, pro-luciferin dealkylation, luminescence, p450-cyp1a2; series mostly up to 57.1 µM
# % is set by controls: 0 for no effect and ±100 for the full control effect.
# Cytochrome P450 1A2 (Homo sapiens), sequence (P05177 whole entry, looked up): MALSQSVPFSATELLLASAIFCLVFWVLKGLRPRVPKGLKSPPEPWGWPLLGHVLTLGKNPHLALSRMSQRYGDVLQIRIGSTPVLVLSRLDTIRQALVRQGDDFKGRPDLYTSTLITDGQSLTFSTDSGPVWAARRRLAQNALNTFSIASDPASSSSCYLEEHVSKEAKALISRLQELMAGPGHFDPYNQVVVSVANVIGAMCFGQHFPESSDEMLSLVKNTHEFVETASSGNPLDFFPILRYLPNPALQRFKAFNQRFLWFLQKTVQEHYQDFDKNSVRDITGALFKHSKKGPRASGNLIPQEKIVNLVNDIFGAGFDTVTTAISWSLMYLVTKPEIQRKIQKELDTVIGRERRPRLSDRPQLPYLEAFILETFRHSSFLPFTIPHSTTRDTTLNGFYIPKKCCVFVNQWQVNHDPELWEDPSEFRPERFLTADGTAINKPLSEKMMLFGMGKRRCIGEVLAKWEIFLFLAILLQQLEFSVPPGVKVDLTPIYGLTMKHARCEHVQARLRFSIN
SMILES,AC50,"activity, negative = inhibition"
COc1ccc([C@@H]2Sc3ccccc3N(CCN(C)C)C(=O)[C@@H]2OC(C)=O)cc1,inactive,
CC(=O)c1ccc(S(=O)(=O)NC(=O)NC2CCCCC2)cc1,inactive,
O=[N+]([O-])c1ccc(N/N=C\c2cccn2-c2ccccc2)nc1,3.55 µM (active),
Cc1ccc(CSc2nc3c(c(SCC(=O)O)n2)CCCC3)cc1,inactive,
O=c1ccc(NS(=O)(=O)c2ccccc2)cn1Cc1ccc(Cl)c(Cl)c1,inactive,
Cc1cc2nc(SCCOC(=O)Nc3ccc(Cl)cc3)nc(C)c2cc1C,1.41 µM (active),
COc1cccc(Nc2ncc3ncc(=O)n(C)c3n2)c1,1.58 µM (active),
C[C@@H]1C[C@@H]2[C@H]3CCC4=CC(=O)C=C[C@]4(C)[C@]3(F)[C@@H](O)C[C@@]2(C)[C@@]1(O)C(=O)CO,inactive,
O=C(CSc1ncccn1)Nc1ccc(S(=O)(=O)N2CCCCC2)cc1,inactive,
CN=C1S/C(=C\c2ccc(Sc3ccc(Cl)cc3)o2)C(=O)N1C,3.55 µM (active),
O=C(O)CCCSc1nc2ccccc2s1,,-16.9% [at 11.4 µM]
CN(CC(=O)O)CC(=O)O,,-5.93% [at 2.29 µM]
c1cncc(-c2cc(NCc3cccs3)ncn2)c1,1 µM (active),
COCCn1c(=O)c(-c2cc(F)cc(F)c2)nc2cnc(Oc3cccc(Cl)c3)nc21,5.01 µM (active),
COC(=O)[C@@H]1C[C@H]1[C@@H](NC(=O)c1cccnc1)c1ccccc1,12.6 µM (active),
Cc1cc(C(=O)CSC(=S)SC(C)(C)C)ccc1Cl,1.58 µM (active),
Clc1cccc(N/N=C/c2ccc(N3CCOCC3)cc2)c1,2.51 µM (active),
CCc1c2c(nc3ccc(OC)cc13)COC2,0.794 µM (active),
Clc1ccc(Nc2ncn[nH]2)cc1,4.47 µM (active),
CC(C)=C1C(=O)C(c2ccccc2)=C2CN3C(=O)N(CCc4ccccc4)C(=O)[C@]3(Cc3ccccc3)[C@H]21,inactive,
CSc1ccc(NC(=O)Nc2cc(C)ccn2)cc1,0.501 µM (active),
CC(=O)NC1(c2ccc(F)cc2)CCN(C(=O)Nc2ccc(F)cc2F)CC1,inactive,
NC(=O)CCCC1=NS(=O)(=O)c2ccccc2N1,inactive,
Cc1cc(C(F)F)n2nc(C(=O)Nc3sc4c(c3C#N)CCC(C)C4)nc2n1 (stereo not given),inactive,

SMILES,AC50,"activity, negative = inhibition"
CC(C)NC(=O)N1CCCC2(CCN(C(=O)c3cccn3C)CC2)C1,inactive,
CCCC[C@@H]1C[C@H]1C(NC(=O)c1cccs1)c1ccccc1C(F)(F)F (stereo not given in full),6.31 µM (active),
COc1cc(NC(=O)Cc2c(C(=O)O)[nH]c3ccccc23)cc(OC)c1OC,inactive,
Cc1nc2cnc(N(C)C)nc2n(Cc2ccc(F)cc2)c1=O,2 µM (active),
CNCCCCCCCCSc1nc(C(C)C)ccc1C(=O)c1cccs1,31.6 µM (active),
Cc1ccc(NC(=O)N/C=C/c2ccc(Cl)cc2)cc1,inactive,
Cc1ccc(-c2ncccc2OC(=O)C23CC4CC(CC(C4)C2)C3)cc1,14.1 µM (active),
O=S(=O)(c1ccccc1)c1cnc(-c2cccnc2)nc1-c1ccc(Cl)cc1Cl,8.91 µM (active),
CC(Oc1ccc(-c2ccccc2)c(F)c1)c1ccn(S(=O)(=O)c2ccc(Cl)cc2)n1 (stereo not given),inactive,
CCOC(=O)N1CCN(C(=O)c2oc3ccc(S(=O)(=O)N4CCCCC4)cc3c2C)CC1,inactive,
COc1ccc(/C=N/NC(=O)CCCC(=O)NC2CCCCC2)cc1,11.2 µM (active),
COc1ccccc1N1CCN(CCCCN2C(=O)c3ccccc3C2=O)CC1,inactive,
COc1ccccc1N/C(=N/S(=O)(=O)c1ccc(C)cc1)c1ccc(Cl)cc1,inactive,
COC(=O)c1cc(C#N)c(NCc2ccc(Cl)cc2Cl)nc1C,inactive,
Cc1nc2c(n1C1CCCCC1)C(=O)c1ccccc1C2=O,6.31 µM (active),
Cc1ccc(S(=O)(=O)N[C@H]2COC(=O)CC=C[C@@H](C)[C@H]3C=C[C@H](O)[C@@H](COC(=O)CC=C[C@H]2C)O3)cc1,,-8.39% [at 11.4 µM] and -5.02% [at 11.4 µM]
O=C(CSc1nnc(-c2ccccc2)n1-c1ccccc1)c1cccs1,14.1 µM (active),
CN(C)c1ccc(-c2nccc(Nc3ccc(F)cc3)n2)cc1,0.501 µM (active),
CCSC(N)=Nc1ccc(C(F)(F)F)cc1,2.51 µM (active),
C=N[C@H](C(=O)N[C@@H]1C(=O)N2[C@@H]1SC(C)(C)[C@@H]2C(=O)O)c1ccccc1,inactive,
CC[C@]1(C)CC(=O)NC1=O,inactive,
CCOC(=O)c1c(NC(=O)CCCN2CCOCC2)sc2c1CC(C)(C)OC2,14.1 µM (active),
CN(C(=O)CN(CCO)CC(=O)N(C)C(C)(C)Cc1ccccc1)C(C)(C)Cc1ccccc1,inactive,
CCc1n[nH]c(=S)n1/N=C/c1ccc2c(c1)OCO2,2.24 µM (active),

SMILES,AC50,"activity, negative = inhibition"
CCCNS(=O)(=O)c1ccc(OCC(=O)OC)cc1,inactive,
Cc1cc(F)ccc1S(=O)(=O)Nc1ccccc1C(=O)Nc1ccccc1N1CCOCC1,inactive,
Cc1ccc2[nH]c3nc(CCCn4ccnc4-c4ccccc4)nnc3c2c1,,-11.9% [at 11.4 µM]
CN(C)c1ccc(-c2cc(NCc3ccccc3)ncn2)cc1,1 µM (active),
c1cncc(CNc2nc(-c3ccoc3)nc3ccccc23)c1,0.398 µM (active),
COc1ncc2nc(-c3ccc(F)cc3)c(=O)n(CCc3ccccc3)c2n1,0.398 µM (active),
COC(=O)[C@@]1(Cc2ccc(OC)cc2)[C@H]2c3cc(C(=O)N4CCCC4)n(CCn4cc([N+](=O)[O-])nc4C)c3C[C@H]2CN1C(=O)c1ccccc1,inactive,
O=S(=O)(NCc1cc(-c2ccccc2)no1)c1ccc(Cl)cc1,7.08 µM (active),
Cn1cccc1C(=O)N1CCC2(CC1)CN(c1ccccn1)C2,inactive,
O=C(O)[C@@H]1[C@@H](C(=O)Nc2ccccc2)[C@@H]2C=C[C@@H]1O2,,-18.1% [at 2.29 µM]
O=C(NCC1COc2ccccc2O1)C1CCN(S(=O)(=O)c2cccc3nsnc23)CC1 (stereo not given),inactive,
CC1(C)CC(=O)C(C=NCCN2CCN(C(=S)Nc3ccc(F)cc3)CC2)=C(O)C1,inactive,
C[C@@]12CCC(=O)C=C1CC[C@H]1[C@@H]2[C@@H](O)C[C@]2(C)[C@@H]1CC[C@@]2(O)C(=O)COC(=O)C1CCCC1,,-13.3% [at 11.4 µM]
CCNS(=O)(=O)c1ccc(NC(=O)c2cc(C(F)(F)F)nn2C)cc1,inactive,
C#C[C@H](N)CCC(=O)O,inactive,
CNc1ccnc(-c2ccccc2C)n1,5.01 µM (active),
Cn1cc(-c2nc3cnc(N4CCNCC4)nc3n(-c3ccccc3)c2=O)c2ccccc21,15.8 µM (active),
Nc1cc(Cl)nc(N/N=C/c2ccccc2[N+](=O)[O-])n1,2 µM (active),
O=C(NNc1cccc(Cl)n1)Nc1ccccc1Cl,2.51 µM (active),
O=C(Nc1cccc(NC(=O)c2ccc(-c3cccc(Br)c3)o2)c1)c1ccco1,3.16 µM (active),
CNC(=S)N1CCN(c2cccc(OC)c2)CC1,15.8 µM (active),
CNCCc1ccccn1,inactive,
Cn1sc(NC(=O)c2ccccc2Cl)nc1=O,inactive,
Nc1nc(Cl)cc(NCCO)n1,,-22.6% [at 11.4 µM]

SMILES,AC50,"activity, negative = inhibition"
O=C(O)C1CCCCC1C(=O)Nc1ccccc1Cl (stereo not given),inactive,
COc1cccc(C2=NOC(C(=O)NCCN3CCOCC3)C2)c1 (stereo not given),inactive,
O=C1[C@@H]2[C@H]3[C@H](O)[C@H](O)C/C(=N/OC[C@@H](O)COCc4ccco4)[C@@H]3CC[C@H]2C(=O)N1c1ccc(F)cc1F,,-10.4% [at 11.4 µM]
CC(=O)NCCNc1nc(-c2ccc(C(=O)N(C)C)cc2)nc2ccccc12,inactive,
Cc1cnc(CNc2ccnc(-c3ccccc3C(F)(F)F)n2)cn1,15.8 µM (active),
N[C@@H](Cc1ccnnc1)C(=O)O,,-10.6% [at 2.29 µM]
CN(Cc1ccco1)c1nc(-c2cccc(C#N)c2)nc2ccccc12,0.1 µM (active),
CCC1(c2ccccc2)C(=O)NCNC1=O,,-3.29% [at 25.6 µM]
CCO[P@]1(=O)OC[C@@H]2O[C@H](n3cnc4c(N)ncnc43)[C@H](O)[C@@H]2O1,,-15.6% [at 2.29 µM]
N#Cc1cccc(-c2cncnc2-n2ccnc2)c1,15.8 µM (active),
NCCCCC(=O)O,inactive,
CN(C)c1ncc2ncc(=O)n(Cc3cccs3)c2n1,1.58 µM (active),
CCc1c(C(=O)NCc2ccc3c(c2)OCO3)[nH]c(C)c1C(C)=O,3.16 µM (active),
Cc1cc(NC(=S)Nc2ccccc2)ccc1Br,5.62 µM (active),
Cc1ccc(OCCCC(=O)Nc2ccccc2C(F)(F)F)cc1,4.47 µM (active),
O=C1C(CCS(=O)c2ccccc2)C(=O)N(c2ccccc2)N1c1ccccc1 (stereo not given),inactive,
CCN(CC)S(=O)(=O)c1ccc(OC)c(NC(=O)CSc2ccccc2)c1,15.8 µM (active),
N[C@@H](Cc1cccc([N+](=O)[O-])c1)C(=O)O,,-10.6% [at 11.4 µM]
N/C(=N\OC(=O)c1cc(-c2ccccc2)nc2ccccc12)c1ccc(Cl)cc1,11.2 µM (active),
CCNC(=S)NNC(=O)Cc1ccccc1,inactive,
COc1cccc(Cn2c(=O)cnc3cncnc32)c1,15.8 µM (active),
CCN(CC)c1ccc(NC(=O)CSc2nnc3nc(C)cc(C)n23)cc1,inactive,
Clc1cccc(CSc2nnc(-c3sccc3-n3cccc3)o2)c1,2.51 µM (active),
